The text below walks through data of ChEMBL document CHEMBL1157539, “Thousands of chemical starting points for antimalarial lead identification” (Nature, 2010).

This test has as its system Plasmodium falciparum. The test is described as follows: GSK_TCMDC: Inhibition of Plasmodium falciparum 3D7 in whole red blood cells, using parasite LDH activity as an index of growth. Test compounds present at 2uM. The class given is functional.
The molecule `Cc1occc1C(=O)Nc1nc(-c2ccccn2)nc2ccsc12` yielded an Inhibition of 98%. As for `COc1cc(C)nc2ccc(NC(=O)c3cc(C(F)(F)F)cc(C(F)(F)F)c3)cc12.Cl`, the figure is 100%; as for `CC(C)[C@H](NC(=O)NC1CCC(CCN2C3CCC2CC(OC(=O)C(CO)c2ccccc2)C3)CC1)C(O)(c1ccccc1)c1ccccc1` (stereo not given in full), 90%; as for `Cc1onc(-c2c(F)cccc2Cl)c1C(=O)Nc1ccccc1I`, 99%.

`CCc1ccc(NC(=O)c2cccc(CN3CCCN(CC4CCCCC4)CC3)c2)cc1.O=C(O)C(F)(F)F` registered an Inhibition of 85%. For the molecule `COCCOc1cc(C)c(C2CCN(CCCCNC(=O)c3ccc(NC(=O)c4ccc(Cl)cc4)cc3)CC2)cc1C`, the Inhibition is listed as 88%. With `Cc1cccc2nc(-c3cccc(-c4cccc(NC(=O)NCc5cccc(F)c5)c4)c3)[nH]c12`, the Inhibition is 98%. The figure for `Cc1cccc(-c2nn(-c3ccccc3)cc2C(=O)Nc2nnc(C)o2)c1` is 84%; for `CCN1CCCC1CN(Cc1ccc(-c2ccc(C(F)(F)F)cc2)cc1)C(=O)Cn1c(CCc2cccc(F)c2F)nc(=O)c2ccccc21.O=C(O)C(O)C(O)C(=O)O` (stereo not given) it is 94%. As for `COc1ccc(CC(=O)NC(CCN2CCC3(CCc4ccccc43)CC2)c2ccc(Cl)c(Cl)c2)cc1` (stereo not given), the figure is 90%; as for `CN1CCN(c2ccc3nccc(CCN4CCC(NCc5ccc6c(n5)NC(=O)CO6)CC4)c3n2)CC1.Cl`, 97%. In turn, `CC(C)C[C@H](NC(=O)c1ccc(OCCN2CCOCC2)cc1)C(=O)N[C@H](/C=N/N(C)C(=O)c1ccccc1)CCc1ccccc1` displayed an Inhibition of 91%.

With `COc1ccc(-c2nc(-c3ccc([N+](=O)[O-])cc3)no2)cc1OC`, the Inhibition was determined as 96%. The figure for `N=C(NCc1ccccc1)Nc1nc(-c2ccc(OCCCn3ccnc3)cc2)cs1` is 100%; for `Nc1ccc(-c2nc3cc(C4=N[C@H]5CCCC[C@H]5N4)ccc3o2)cc1[N+](=O)[O-]` it is 95%.

In the case of `O=C(Nc1cccc(-c2ccc(-c3nc4ccccc4[nH]3)cc2)c1)c1cnn2cccnc12`, the Inhibition worked out at 87%.

Molecule `Cc1cc(O)c(CN(C)Cc2ccc3c(c2)OCCO3)cc1C(C)C` returned an Inhibition of 98%.

For `N#Cc1cccc(CN2CCCN(Cc3ccc(C(=O)Nc4ccc(Cl)cc4)cc3)CC2)c1.O=C(O)C(F)(F)F`, the Inhibition was 98%. As for `COc1ccccc1C1CCN(C2CCC(NC(=O)/C=C/c3ccc(C(F)(F)F)cc3)CC2)CC1` (stereo not given), the figure is 88%. The figure for `CCCOc1ccccc1-c1nc2[nH]c3c(c2c(=O)[nH]1)CCN(C)C3` is 87%. The molecule `Cc1noc(C)c1-c1ccc2c(Nc3ccccc3C(C)(C)C)c(C(=O)NCc3cccc4ccccc34)cnc2c1.Cl` registered an Inhibition of 96%.

For the molecule `O=C(Nc1cccc(CN2CCCN(Cc3cccc(O)c3)CC2)c1)c1ccc(-c2ccccc2)cc1.O=C(O)C(F)(F)F`, the Inhibition came out at 100%. The figure for `CN1CCN(CCCN(Cc2cccc(-c3ccc(CNCc4ccc5c(c4)OCO5)cc3)c2)C(=O)Nc2ccccc2)CC1.O=C(O)C(F)(F)F` is 98%; for `O=C(Nc1ccnc(N2CC3CC2CN3Cc2cccc(O)c2)c1)c1ccc(F)cc1.O=C(O)C(F)(F)F` (stereo not given) it is 92%. As for `Cc1cc(=NN=Cc2ccccc2F)c2cccc(C)c2[nH]1`, the figure is 100%; as for `O=C(Nc1cccc(-c2cccc(-c3ccc(F)cc3)n2)c1)c1ccc([N+](=O)[O-])o1`, 99%.

The molecule `COc1cc(-c2nc3c4ccccc4c4ccccc4c3[nH]2)cc(OC)c1OC` displayed an Inhibition of 90%. As for `Cc1cc(F)ccc1[C@H]1C[C@H](N2CCOCC2)CCN1C(=O)N(C)[C@@H](C)c1cc(C(F)(F)F)cc(C(F)(F)F)c1.Cl`, the figure is 100%. In turn, `Nc1c(Cl)cc(C(O)CNCCCCCCOCCC=C2CCOCC2)cc1Cl` (stereo not given) displayed an Inhibition of 100%. On to `CCCCNCc1ccc(-c2nc(CN(Cc3ccc(Cl)c(Cl)c3)C(=O)CN(C)C)cs2)cc1.O=C(O)C(F)(F)F`, for which the Inhibition was 100%.

In turn, `CCN1CCN(c2ccc(NC(=O)c3cc4c(C)nn(-c5ccccc5)c4s3)cc2C)CC1` registered an Inhibition of 100%.

`FC(F)(F)c1cccc(C=NNc2nc3ccccc3[nH]2)c1` yielded an Inhibition of 100%. The figure for `O=S(=O)(Nc1cccc(CCN2CCC(N3CCCCC3)CC2)c1)c1ccc(-c2ccccc2)cc1` is 100%. The figure for `Cc1cccc(C(=O)NC(NC(=S)Nc2cc(Cl)ccc2Cl)C(Cl)(Cl)Cl)c1` (stereo not given) is 94%; for `O=C(/C=C/c1ccc(Cl)c(Cl)c1)NCCCCCN1CCCC(C(=O)Nc2ccc(F)c(Cl)c2)C1` (stereo not given) it is 99%. For the molecule `CN1CCCCC1CCc1cc(C(=O)Nc2ccc(-c3ccc(O)cc3)cc2)ccc1O` (stereo not given), the Inhibition is 91%. The figure for `CC(C)COc1ccc(Cl)cc1Cc1nc(-c2nc3ccc(CN4CCCC4)cc3[nH]2)co1.Cl` is 100%.

`CCN(CCCN1CCCCC1)c1nccc(Nc2ccc(Cl)cc2)n1` gave an Inhibition of 89%. `Cc1cccc2nc(-c3ccc(-c4ccc(CN5CCCC(O)C5)cc4)cc3)[nH]c12.O=C(O)C(F)(F)F` (stereo not given) registered an Inhibition of 100%. With `CCCCCCN1CCC(NCc2ccc(OCCN3CCCC3)cc2)CC1.O=C(O)C(F)(F)F`, the Inhibition is reported as 100%.

Usually Inhibition stands for the percentage by which the read-out fell short of the control.
